# In paper PMC8384837, “Expanding the binding specificity for RNA recognition by a PUF domain”:
# Tests used:
# Test in all cases: yeast three-hybrid, YBZ-1, SC-Leu-His + 0.5 mM 3-AT, 4 days
# Conditions in all cases: tags: N-Gal4 AD-HA kept; label: inside an RPR1-promoter hybrid RNA with tandem MS2 sites; ssRNA
# PUM1 PUF domain R3-MWY = PUM1 PUF domain R3-MWY (Homo sapiens, UniProt Q14671 828-1176, C935M;R936W;Q939Y)
# Summary of the method: (§1)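 A centromeric plasmid in strain YBZ-1 co-expressed Pumilio-1 PUF domain libraries, randomized at the three base-contacting residues of each repeat, with matching RNA elements; the strain carries a LexA–MS2 coat fusion and a HIS3 reporter. After four days on SC-Leu (input) or SC-Leu-His + 0.5 mM 3-AT (selection), the repeat regions were PCR-amplified and Illumina-sequenced. The interaction score is the log change in variant frequency from input to selection, using log2 and a pseudocount of 1 where absent.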
# PUM1 PUF domain R3-VFA = PUM1 PUF domain R3-VFA (Homo sapiens, UniProt Q14671 828-1176, C935V;R936F;Q939A)
# Summary of the method: as §1
# PUM1 PUF domain R3-PWL = PUM1 PUF domain R3-PWL (Homo sapiens, UniProt Q14671 828-1176, C935P;R936W;Q939L)
# Summary of the method: as §1
# PUM1 PUF domain R4-APM = PUM1 PUF domain R4-APM (Homo sapiens, UniProt Q14671 828-1176, N971A;H972P;Q975M)
# Summary of the method: as §1
# PUM1 PUF domain R8-KHL = PUM1 PUF domain R8-KHL (Homo sapiens, UniProt Q14671 828-1176, N1122K;Y1123H;Q1126L)
# Summary of the method: as §1
# PUM1 PUF domain R8-MRR = PUM1 PUF domain R8-MRR (Homo sapiens, UniProt Q14671 828-1176, N1122M;Y1123R;Q1126R)
# Summary of the method: as §1
# PUM1 PUF domain R8-VYP = PUM1 PUF domain R8-VYP (Homo sapiens, UniProt Q14671 828-1176, N1122V;Q1126P)
# Summary of the method: as §1
# PUM1 PUF domain R5-RWS = PUM1 PUF domain R5-RWS (Homo sapiens, UniProt Q14671 828-1176, C1007R;R1008W;Q1011S)
# Summary of the method: as §1
# PUM1 PUF domain R5-PHG = PUM1 PUF domain R5-PHG (Homo sapiens, UniProt Q14671 828-1176, C1007P;R1008H;Q1011G)
# Summary of the method: as §1
# PUM1 PUF domain R1-RST = PUM1 PUF domain R1-RST (Homo sapiens, UniProt Q14671 828-1176, S863R;R864S;Q867T)
# Summary of the method: as §1
# PUM1 PUF domain R3-WCA = PUM1 PUF domain R3-WCA (Homo sapiens, UniProt Q14671 828-1176, C935W;R936C;Q939A)
# Summary of the method: as §1
# PUM1 PUF domain R1-KVR = PUM1 PUF domain R1-KVR (Homo sapiens, UniProt Q14671 828-1176, S863K;R864V;Q867R)
# Summary of the method: as §1
# PUM1 PUF domain R1-RLC = PUM1 PUF domain R1-RLC (Homo sapiens, UniProt Q14671 828-1176, S863R;R864L;Q867C)
# Summary of the method: as §1
# PUM1 PUF domain R3-GPW = PUM1 PUF domain R3-GPW (Homo sapiens, UniProt Q14671 828-1176, C935G;R936P;Q939W)
# Summary of the method: as §1
# PUM1 PUF domain R6-RYT = target: T1, PUM1 PUF domain R6-RYT (Homo sapiens, UniProt Q14671 828-1176, N1043R;Q1047T)
# T1 sequence: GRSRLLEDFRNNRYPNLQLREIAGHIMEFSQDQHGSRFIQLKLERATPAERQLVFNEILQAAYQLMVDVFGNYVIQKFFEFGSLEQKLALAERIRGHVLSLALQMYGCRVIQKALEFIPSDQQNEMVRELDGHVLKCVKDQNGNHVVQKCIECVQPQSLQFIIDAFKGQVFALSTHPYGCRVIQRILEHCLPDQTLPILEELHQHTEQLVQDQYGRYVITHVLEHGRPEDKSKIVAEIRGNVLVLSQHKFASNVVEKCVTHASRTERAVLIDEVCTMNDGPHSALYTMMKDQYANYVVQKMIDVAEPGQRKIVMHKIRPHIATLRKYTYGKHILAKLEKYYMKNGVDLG
# Summary of the method: as §1
# PUM1 PUF domain R4-RRY = PUM1 PUF domain R4-RRY (Homo sapiens, UniProt Q14671 828-1176, N971R;H972R;Q975Y)
# Summary of the method: as §1
# PUM1 PUF domain R3-EFV = PUM1 PUF domain R3-EFV (Homo sapiens, UniProt Q14671 828-1176, C935E;R936F;Q939V)
# Summary of the method: as §1
# PUM1 PUF domain R5-LYV = PUM1 PUF domain R5-LYV (Homo sapiens, UniProt Q14671 828-1176, C1007L;R1008Y;Q1011V)
# Summary of the method: as §1
# PUM1 PUF domain R3-ACF = PUM1 PUF domain R3-ACF (Homo sapiens, UniProt Q14671 828-1176, C935A;R936C;Q939F)
# Summary of the method: as §1
# PUM1 PUF domain R5-QTI = PUM1 PUF domain R5-QTI (Homo sapiens, UniProt Q14671 828-1176, C1007Q;R1008T;Q1011I)
# Summary of the method: as §1
# Sequence of PUM1 PUF domain R4-APM (Q14671 828-1176 N971A/H972P/Q975M): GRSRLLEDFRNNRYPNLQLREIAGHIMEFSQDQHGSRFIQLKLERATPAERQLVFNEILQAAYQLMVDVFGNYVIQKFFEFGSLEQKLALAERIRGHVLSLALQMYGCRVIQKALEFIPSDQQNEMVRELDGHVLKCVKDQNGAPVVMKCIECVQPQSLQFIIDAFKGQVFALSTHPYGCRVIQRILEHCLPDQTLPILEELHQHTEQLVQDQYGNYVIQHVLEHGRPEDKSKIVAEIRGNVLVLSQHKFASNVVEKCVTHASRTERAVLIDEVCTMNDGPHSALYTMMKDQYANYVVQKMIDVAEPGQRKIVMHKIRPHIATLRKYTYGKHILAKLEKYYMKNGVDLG
# Sequence of PUM1 PUF domain R8-VYP (Q14671 828-1176 N1122V/Q1126P): as the sequence (Q14671 828-1176 N971A/H972P/Q975M) above, with A144N, P145H, M148Q, N295V, Q299P counted along it
# Sequence of PUM1 PUF domain R3-VFA (Q14671 828-1176 C935V/R936F/Q939A): as the sequence (Q14671 828-1176 N971A/H972P/Q975M) above, with C108V, R109F, Q112A, A144N, P145H, M148Q counted along it
# Sequence of PUM1 PUF domain R1-KVR (Q14671 828-1176 S863K/R864V/Q867R): as the sequence (Q14671 828-1176 N971A/H972P/Q975M) above, with S36K, R37V, Q40R, A144N, P145H, M148Q counted along it
# Sequence of PUM1 PUF domain R8-MRR (Q14671 828-1176 N1122M/Y1123R/Q1126R): as the sequence (Q14671 828-1176 N971A/H972P/Q975M) above, with A144N, P145H, M148Q, N295M, Y296R, Q299R counted along it
# Sequence of PUM1 PUF domain R3-PWL (Q14671 828-1176 C935P/R936W/Q939L): as the sequence (Q14671 828-1176 N971A/H972P/Q975M) above, with C108P, R109W, Q112L, A144N, P145H, M148Q counted along it
# Sequence of PUM1 PUF domain R1-RLC (Q14671 828-1176 S863R/R864L/Q867C): as the sequence (Q14671 828-1176 N971A/H972P/Q975M) above, with S36R, R37L, Q40C, A144N, P145H, M148Q counted along it
# Sequence of PUM1 PUF domain R5-PHG (Q14671 828-1176 C1007P/R1008H/Q1011G): as the sequence (Q14671 828-1176 N971A/H972P/Q975M) above, with A144N, P145H, M148Q, C180P, R181H, Q184G counted along it
# Sequence of PUM1 PUF domain R3-ACF (Q14671 828-1176 C935A/R936C/Q939F): as the sequence (Q14671 828-1176 N971A/H972P/Q975M) above, with C108A, R109C, Q112F, A144N, P145H, M148Q counted along it
# Sequence of PUM1 PUF domain R5-RWS (Q14671 828-1176 C1007R/R1008W/Q1011S): as the sequence (Q14671 828-1176 N971A/H972P/Q975M) above, with A144N, P145H, M148Q, C180R, R181W, Q184S counted along it
sequence,measurement,setting,value
GGCUAGAACUAGUGGAUCCCCCGGCGCCCGGCGGCUCGAGCCCGGGUAAGUGUAAUUAGUCUGCAUGCCGCCGGGCGCCAUGCCUGCAGGUCGACUCUAGAAAACAUG,binding signal,PUM1 PUF domain R3-MWY,3.31 log2 enrichment (interaction score)
same,binding signal,PUM1 PUF domain R3-VFA,2.77 log2 enrichment (interaction score)
same,binding signal,PUM1 PUF domain R3-PWL,3.68 log2 enrichment (interaction score)
GGCUAGAACUAGUGGAUCCCCCGGCGCCCGGCGGCUCGAGCCCGGGUAAGUGUAUAUAGUCUGCAUGCCGCCGGGCGCCAUGCCUGCAGGUCGACUCUAGAAAACAUG,binding signal,PUM1 PUF domain R4-APM,2.03 log2 enrichment (interaction score)
GGCUAGAACUAGUGGAUCCCCCGGCGCCCGGCGGCUCGAGCCCGGGUAAGCGUAAAUAGUCUGCAUGCCGCCGGGCGCCAUGCCUGCAGGUCGACUCUAGAAAACAUG,binding signal,PUM1 PUF domain R8-KHL,5.8 log2 enrichment (interaction score)
same,binding signal,PUM1 PUF domain R8-MRR,2.54 log2 enrichment (interaction score)
same,binding signal,PUM1 PUF domain R8-VYP,3.87 log2 enrichment (interaction score)
GGCUAGAACUAGUGGAUCCCCCGGCGCCCGGCGGCUCGAGCCCGGGUAAGUGUACAUAGUCUGCAUGCCGCCGGGCGCCAUGCCUGCAGGUCGACUCUAGAAAACAUG,binding signal,PUM1 PUF domain R4-APM,2.11 log2 enrichment (interaction score)
GGCUAGAACUAGUGGAUCCCCCGGCGCCCGGCGGCUCGAGCCCGGGUAAGUGUUAAUAGUCUGCAUGCCGCCGGGCGCCAUGCCUGCAGGUCGACUCUAGAAAACAUG,binding signal,PUM1 PUF domain R5-RWS,6.47 log2 enrichment (interaction score)
same,binding signal,PUM1 PUF domain R5-PHG,4.37 log2 enrichment (interaction score)
GGCUAGAACUAGUGGAUCCCCCGGCGCCCGGCGGCUCGAGCCCGGGUAAGUGUAAAUGGUCUGCAUGCCGCCGGGCGCCAUGCCUGCAGGUCGACUCUAGAAAACAUG,binding signal,PUM1 PUF domain R1-RST,2.92 log2 enrichment (interaction score)
GGCUAGAACUAGUGGAUCCCCCGGCGCCCGGCGGCUCGAGCCCGGGUAAGUGUAAGUAGUCUGCAUGCCGCCGGGCGCCAUGCCUGCAGGUCGACUCUAGAAAACAUG,binding signal,PUM1 PUF domain R3-WCA,3.27 log2 enrichment (interaction score)
same,binding signal,PUM1 PUF domain R3-VFA,2.39 log2 enrichment (interaction score)
GGCUAGAACUAGUGGAUCCCCCGGCGCCCGGCGGCUCGAGCCCGGGUAAGUGUAAAUCGUCUGCAUGCCGCCGGGCGCCAUGCCUGCAGGUCGACUCUAGAAAACAUG,binding signal,PUM1 PUF domain R1-RST,5.18 log2 enrichment (interaction score)
same,binding signal,PUM1 PUF domain R1-KVR,1.81 log2 enrichment (interaction score)
same,binding signal,PUM1 PUF domain R1-RLC,3.21 log2 enrichment (interaction score)
GGCUAGAACUAGUGGAUCCCCCGGCGCCCGGCGGCUCGAGCCCGGGUAAGUGUAAAUUGUCUGCAUGCCGCCGGGCGCCAUGCCUGCAGGUCGACUCUAGAAAACAUG,binding signal,PUM1 PUF domain R1-RST,3.88 log2 enrichment (interaction score)
same,binding signal,PUM1 PUF domain R1-KVR,5.73 log2 enrichment (interaction score)
same,binding signal,PUM1 PUF domain R1-RLC,1.93 log2 enrichment (interaction score)
GGCUAGAACUAGUGGAUCCCCCGGCGCCCGGCGGCUCGAGCCCGGGUAAGUGUAAAUAGUCUGCAUGCCGCCGGGCGCCAUGCCUGCAGGUCGACUCUAGAAAACAUG,binding signal,PUM1 PUF domain R3-GPW,4.04 log2 enrichment (interaction score)
same,binding signal,PUM1 PUF domain R6-RYT,2.71 log2 enrichment (interaction score)
same,binding signal,PUM1 PUF domain R4-RRY,2.87 log2 enrichment (interaction score)
same,binding signal,PUM1 PUF domain R3-EFV,3.71 log2 enrichment (interaction score)
same,binding signal,PUM1 PUF domain R5-LYV,3.28 log2 enrichment (interaction score)
same,binding signal,PUM1 PUF domain R8-KHL,4.75 log2 enrichment (interaction score)
same,binding signal,PUM1 PUF domain R4-APM,4.28 log2 enrichment (interaction score)
same,binding signal,PUM1 PUF domain R3-ACF,4.04 log2 enrichment (interaction score)
same,binding signal,PUM1 PUF domain R3-PWL,2.76 log2 enrichment (interaction score)
same,binding signal,PUM1 PUF domain R8-MRR,1.68 log2 enrichment (interaction score)
same,binding signal,PUM1 PUF domain R8-VYP,2.77 log2 enrichment (interaction score)
same,binding signal,PUM1 PUF domain R5-PHG,4.89 log2 enrichment (interaction score)
GGCUAGAACUAGUGGAUCCCCCGGCGCCCGGCGGCUCGAGCCCGGGUAAGUGUGAAUAGUCUGCAUGCCGCCGGGCGCCAUGCCUGCAGGUCGACUCUAGAAAACAUG,binding signal,PUM1 PUF domain R5-QTI,3.11 log2 enrichment (interaction score)
